Values joined by “and” are separate entries in the source; they are usually repeats but may differ in a detail not shown here. Equal values may be shown once. Where a structure was tested more than once in an assay, its records may differ in their call. Active and inactive are the calls of the source. Rule for the calls: active = hit-call score of the fitted dose curve at least 0.9, where 1 is the maximum; inactive = score below 0.9.

Holding throughout (conditions): mRNA level, 48 h; actives raise or lower the signal
Read-out in one assay: Caspase-3 (Homo sapiens) (UniProt P42574)
As to the kind of experiment: LTEA_HepaRG_CASP3: Life Technologies and Expression Analysis (LTEA) Assay for cysteine-aspartic acid protease (CASP3) using HepaRG (AID 2283477). The essentials: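 Expression of CASP3 was quantified by TaqMan qRT-PCR against three housekeeping genes (ACTB, GAPDH, POLR2A), bidirectionally versus 0.5% DMSO. HepaRG cultures received compounds in duplicate, top 100 uM with half-log steps, for 48 h in serum-free induction medium.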

Read-out in assay [1]: Cytochrome P450 (CYP24A1), CYP24A1 (gene 1591)
As to the kind of experiment: LTEA_HepaRG_CYP24A1: Life Technologies and Expression Analysis (LTEA) Assay for Cytochrome P450 (CYP24A1) using HepaRG (AID 2283478). The essentials: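 mRNA of CYP24A1 quantified by TaqMan qRT-PCR (ACTB/GAPDH/POLR2A normalization) after 48 h chemical exposure of HepaRG cells, top concentration 100 uM, half-log steps, 0.5% DMSO vehicle, duplicates. Curves fitted bidirectionally against DMSO baseline.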

Read-out in assay [2]: Cytochrome P450 (CYP2B6), CYP2B6 (gene 1555)
Briefly: LTEA_HepaRG_CYP2B6: Life Technologies and Expression Analysis (LTEA) Assay for Cytochrome P450 (CYP2B6) using HepaRG (AID 2283481). The essentials:
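CYP2B6 transcript level quantified by qRT-PCR against three housekeeping genes, fitted bidirectionally relative to DMSO. HepaRG cultures received chemicals for 48 h, 8-point half-log series from 100 uM in 0.5% DMSO, duplicate wells, serum-free induction medium.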

Read-out in assay [3]: Cytochrome P450 2C19 (Homo sapiens) (UniProt P33261)
As to the kind of experiment: LTEA_HepaRG_CYP2C19: Life Technologies and Expression Analysis (LTEA) Assay for CYP2C19 using HepaRG (AID 2283482). The essentials: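 CYP2C19 transcript levels by qRT-PCR, normalized to three housekeeping genes, in HepaRG cells after 48 h chemical exposure. Eight-point half-log series topping at 100 uM, 0.5% DMSO vehicle. Increases and decreases both fitted against DMSO.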

Read-out in the next assay: CYP2C8 (gene 1558)
Briefly: LTEA_HepaRG_CYP2C8: Life Technologies and Expression Analysis (LTEA) Assay for CYP2C8 using HepaRG (AID 2283483). The method, boiled down: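 Differentiated human HepaRG cells were exposed for 48 h in serum-free induction medium to eight half-log concentrations up to 100 uM in 0.5% DMSO, in duplicate. CYP2C8 mRNA was measured by TaqMan qRT-PCR, normalized to ACTB, GAPDH and POLR2A, and fitted bidirectionally against DMSO.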

Read-out in another assay: CYP2C9 (gene 1559)
As to the kind of experiment: LTEA_HepaRG_CYP2C9: Life Technologies and Expression Analysis (LTEA) Assay for CYP2C9 using HepaRG (AID 2283484). The method, boiled down: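 Differentiated human HepaRG cells were exposed 48 h in serum-free induction medium to eight half-log concentrations up to 100 uM in 0.5% DMSO. CYP2C9 mRNA was measured by qRT-PCR, normalized to ACTB, GAPDH and POLR2A, and fitted bidirectionally against DMSO.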

Read-out in another assay: CYP2E1 (gene 1571)
As to the kind of experiment: LTEA_HepaRG_CYP2E1: Life Technologies and Expression Analysis (LTEA) Assay for CYP2E1 using HepaRG (AID 2283485). The essentials: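 Differentiated HepaRG cells were treated in duplicate for 48 h with chemicals in 0.5% DMSO, from 100 uM downward in half-log dilutions. RNA was then analysed by qRT-PCR for CYP2E1 induction or loss.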

Read-out in the next assay: CYP4A11 (gene 1579)
As to the kind of experiment: LTEA_HepaRG_CYP4A11: Life Technologies and Expression Analysis (LTEA) Assay for CYP4A11 using HepaRG (AID 2283486). The essentials: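 Readout is CYP4A11 transcript level by qRT-PCR, normalized to three housekeeping genes and fitted bidirectionally against 0.5% DMSO. Human HepaRG cells were treated 48 h, in duplicate, with an 8-point half-log series topping at 100 uM.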

Read-out in assay [4]: Cytochrome P450 3A4 (Homo sapiens) (UniProt P08684)
As to the kind of experiment: LTEA_HepaRG_CYP3A4: Life Technologies and Expression Analysis (LTEA) Assay for CYP3A4 using HepaRG (AID 2283487). The method, boiled down:
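CYP3A4 transcript measured by TaqMan qRT-PCR and normalized to three housekeeping genes after 48 h chemical exposure of human HepaRG cells. Top concentration 100 uM, half-log steps, 0.5% DMSO vehicle; gain or loss fitted against DMSO baseline.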

Read-out in assay [5]: DNA damage-inducible transcript 3 (DDIT3), DDIT3 (gene 1649)
As to the kind of experiment: LTEA_HepaRG_DDIT3: Life Technologies and Expression Analysis (LTEA) Assay for DNA damage-inducible transcript 3 (DDIT3) using HepaRG (AID 2283488). The method, boiled down:
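Changes in DDIT3 transcript, in either direction relative to 0.5% DMSO vehicle, were quantified by TaqMan qRT-PCR after 48 h chemical exposure of HepaRG cells at 8 concentrations, maximum 100 uM.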

Caspase-3 (Homo sapiens), sequence (P42574 whole entry, looked up): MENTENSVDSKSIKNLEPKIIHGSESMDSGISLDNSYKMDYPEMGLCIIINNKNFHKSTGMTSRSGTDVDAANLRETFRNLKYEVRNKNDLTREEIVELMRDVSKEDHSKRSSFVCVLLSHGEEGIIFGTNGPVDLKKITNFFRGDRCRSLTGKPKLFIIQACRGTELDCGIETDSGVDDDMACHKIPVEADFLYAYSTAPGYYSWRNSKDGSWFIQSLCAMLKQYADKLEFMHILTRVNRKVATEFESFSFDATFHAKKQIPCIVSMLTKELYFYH
Cytochrome P450 2C19 (Homo sapiens), sequence (P33261 whole entry, looked up): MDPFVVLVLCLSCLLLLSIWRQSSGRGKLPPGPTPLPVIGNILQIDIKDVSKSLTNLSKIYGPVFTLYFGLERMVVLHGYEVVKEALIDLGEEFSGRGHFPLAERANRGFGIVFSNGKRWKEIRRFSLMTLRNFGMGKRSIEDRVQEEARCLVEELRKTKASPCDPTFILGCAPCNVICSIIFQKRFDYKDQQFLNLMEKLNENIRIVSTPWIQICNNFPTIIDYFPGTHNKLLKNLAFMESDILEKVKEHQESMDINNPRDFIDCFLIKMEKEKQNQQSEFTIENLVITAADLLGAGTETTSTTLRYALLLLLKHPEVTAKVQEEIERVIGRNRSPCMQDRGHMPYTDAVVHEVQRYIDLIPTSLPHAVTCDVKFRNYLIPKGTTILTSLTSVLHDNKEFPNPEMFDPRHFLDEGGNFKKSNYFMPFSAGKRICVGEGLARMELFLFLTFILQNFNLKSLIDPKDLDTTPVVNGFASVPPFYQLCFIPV
Cytochrome P450 3A4 (Homo sapiens), sequence (P08684 whole entry, looked up): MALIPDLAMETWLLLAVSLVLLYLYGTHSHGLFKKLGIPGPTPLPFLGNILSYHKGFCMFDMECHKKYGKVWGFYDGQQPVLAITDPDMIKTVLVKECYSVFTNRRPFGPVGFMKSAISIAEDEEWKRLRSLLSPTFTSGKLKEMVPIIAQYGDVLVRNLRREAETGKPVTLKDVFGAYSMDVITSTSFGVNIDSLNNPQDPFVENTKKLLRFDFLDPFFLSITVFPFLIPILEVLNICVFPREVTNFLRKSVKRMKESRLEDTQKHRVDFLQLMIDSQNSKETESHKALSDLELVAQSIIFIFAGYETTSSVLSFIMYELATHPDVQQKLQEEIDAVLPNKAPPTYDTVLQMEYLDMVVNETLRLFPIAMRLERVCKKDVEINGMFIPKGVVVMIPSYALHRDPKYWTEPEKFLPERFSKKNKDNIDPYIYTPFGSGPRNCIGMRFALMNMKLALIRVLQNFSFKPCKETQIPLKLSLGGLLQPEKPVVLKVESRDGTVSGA

For the compound `CCOP(=S)(OCC)Oc1nc(Cl)c(Cl)cc1Cl`, the outcome (with Caspase-3 (Homo sapiens); in assay [1]; in the assay with CYP2C8 (gene 1558); with CYP2C9 (gene 1559); with CYP4A11 (gene 1579); in assay [5]) was inactive. For the same compound, the AC50 is 11.4 µM (active) in assay [2], 23.8 µM (active) in [3], 50 µM (active) with CYP2E1 (gene 1571) and 37.2 µM (active) in assay [4].
As for `COc1cc(-c2ccc(N)c(OC)c2)ccc1N`, the compound was called inactive (with Caspase-3 (Homo sapiens); in assay [1]; in assay [3]; in the assay with CYP2C8 (gene 1558); in the assay with CYP2C9 (gene 1559); in assay [4]). Further, the compound was called inactive in assay [5]. In addition, the AC50 in [2] was 3.49 µM (active) and 4.26 µM (active); with CYP2C9 (gene 1559) it was 77.4 µM (active); in the assay with CYP2E1 (gene 1571), 38.1 µM (active) and 24.1 µM (active); with CYP4A11 (gene 1579) it was 62.6 µM (active) and 50 µM (active); in assay [4], 19.9 µM (active); in assay [5], 80.3 µM (active).
As for `CCC(=O)C(CC(C)N(C)C)(c1ccccc1)c1ccccc1` (configuration not stated), the compound was classed as inactive (with Caspase-3 (Homo sapiens); in assay [1]; with CYP2C8 (gene 1558); with CYP2C9 (gene 1559); with CYP4A11 (gene 1579)). The AC50 in assay [2] was 2.41 µM (active); in assay [3], 10.1 µM (active); with CYP2E1 (gene 1571), 36.2 µM (active); in assay [5], 36.2 µM (active).
With `Cn1sc(Cl)cc1=O`, the outcome (in the assay with Caspase-3 (Homo sapiens); in [1]; in assay [2]; in assay [3]; in the assay with CYP2C8 (gene 1558); with CYP2C9 (gene 1559)) was inactive. For the same compound, the result (with CYP2E1 (gene 1571); with CYP4A11 (gene 1579); in assay [4]; in assay [5]) was inactive.
For `C[C@@H]1C[C@@H]([C@H](O)CC2CC(=O)NC(=O)C2)C(=O)[C@@H](C)C1`, the AC50 with Caspase-3 (Homo sapiens) is 12.3 µM (active). Further, the call in assay [5] was inactive.
For `CC12CC1(C)C(=O)N(c1cc(Cl)cc(Cl)c1)C2=O` (configuration not stated), the call (in assay [1]; with CYP2C8 (gene 1558); with CYP2C9 (gene 1559); in [5]) was inactive. The AC50 in [2] was 4.53 µM (active); in assay [3] it was 8.3 µM (active); with CYP2E1 (gene 1571) it was 16.6 µM (active); in the assay with CYP4A11 (gene 1579), 9.13 µM (active); in assay [4], 5.34 µM (active).
For the compound `O=C(O)C(F)(F)C(F)(F)C(F)(F)C(F)(F)C(F)(F)C(F)(F)F`, the compound was classed as inactive (with Caspase-3 (Homo sapiens); in assay [1]; in the assay with CYP2C8 (gene 1558); with CYP2C9 (gene 1559); with CYP2E1 (gene 1571); in [4]). Besides, in assay [5], the call was inactive. The AC50 in assay [2] was 24.9 µM (active); in assay [3], 0.576 µM (active); with CYP4A11 (gene 1579), 18.6 µM (active).
Consider `Oc1cccc2cccnc12`, for which the compound was classed as inactive (with Caspase-3 (Homo sapiens); in [1]; in assay [2]; in assay [3]; with CYP2C8 (gene 1558); in the assay with CYP2E1 (gene 1571)). For the same compound, the call (in the assay with CYP4A11 (gene 1579); in assay [4]; in assay [5]) was inactive.
In the case of `CCCCCCCCc1ccc(O)cc1`, the result (in the assay with Caspase-3 (Homo sapiens); in assay [1]; in assay [2]; in assay [3]; in the assay with CYP2C8 (gene 1558); with CYP2C9 (gene 1559)) was inactive. Besides, the compound was classed as inactive (in the assay with CYP2E1 (gene 1571); in assay [4]; in assay [5]). For the same compound, in the assay with CYP4A11 (gene 1579), the AC50 was 65.8 µM (active).
Regarding `CC(C)(OO)c1ccccc1`, the compound was called inactive (with Caspase-3 (Homo sapiens); in assay [1]; in [3]; in the assay with CYP2C8 (gene 1558); in the assay with CYP2C9 (gene 1559); with CYP2E1 (gene 1571)). The result (with CYP4A11 (gene 1579); in assay [4]; in [5]) was inactive. For the same compound, the AC50 in assay [2] was 22.9 µM (active).
As for `CCN1CCC2(CC1)COc1cc3c(cc12)N(C(=O)c1ccc(-c2ccc(-c4nnc(C)o4)cc2C)cc1)CC3`, the compound was called inactive (with Caspase-3 (Homo sapiens); in [1]; with CYP2C8 (gene 1558)). The AC50 is 28.3 µM (active) in assay [2]; 21.9 µM (active) in assay [3]; 21.4 µM (active) with CYP2C9 (gene 1559); 17.7 µM (active) with CYP2E1 (gene 1571); 46.8 µM (active) with CYP4A11 (gene 1579); 28 µM (active) in assay [4]. Also, in [5], the AC50 is 11.6 µM (active).
Turning to `CC(C)(C)c1cc(O)ccc1O`, the outcome (with Caspase-3 (Homo sapiens); in assay [1]; in assay [2]; in assay [3]; with CYP2C8 (gene 1558); with CYP2C9 (gene 1559)) was inactive. For the same compound, the compound was called inactive (in the assay with CYP2E1 (gene 1571); in the assay with CYP4A11 (gene 1579); in assay [4]; in assay [5]).
Turning to `C=C(C)C(=O)[O][Sn]([CH2]CCC)([CH2]CCC)[CH2]CCC`, the AC50 is 5 µM (active) with Caspase-3 (Homo sapiens); 2.33 µM (active) in assay [2]; 2.64 µM (active) in [3]; 2.38 µM (active) with CYP2C8 (gene 1558); 1.49 µM (active) with CYP4A11 (gene 1579); 2.52 µM (active) in [4]. Moreover, in [5], the AC50 was 92.4 µM (active). The compound was called inactive (in assay [1]; with CYP2C9 (gene 1559); in the assay with CYP2E1 (gene 1571)).
As for `O=C1C2(Cl)C3(Cl)C4(Cl)C(Cl)(Cl)C5(Cl)C3(Cl)C1(Cl)C5(Cl)C24Cl` (configuration not stated), the AC50 with Caspase-3 (Homo sapiens) is 92.3 µM (active); in [2], 93.5 µM (active); in assay [3] it was 26.4 µM (active); in the assay with CYP2C8 (gene 1558) it was 25.2 µM (active); with CYP2C9 (gene 1559), 94.1 µM (active); in the assay with CYP2E1 (gene 1571), 13.2 µM (active). Moreover, the AC50 in the assay with CYP4A11 (gene 1579) was 22.8 µM (active); in assay [5] it was 89.4 µM (active). Besides, the outcome in [1] and in [4] was inactive.
With `Cc1ccccc1N`, the compound was called inactive (with Caspase-3 (Homo sapiens); in assay [1]; in [2]; in assay [3]; in the assay with CYP2C8 (gene 1558); with CYP2C9 (gene 1559)). Besides, the compound was classed as inactive (with CYP2E1 (gene 1571); with CYP4A11 (gene 1579); in assay [4]; in [5]).
Take `O=C(O)C(Cl)(Cl)Cl`: the compound was classed as inactive (in the assay with Caspase-3 (Homo sapiens); in [1]; in assay [2]; in assay [3]; with CYP2C8 (gene 1558); with CYP2C9 (gene 1559)). Besides, the compound was classed as inactive (with CYP2E1 (gene 1571); with CYP4A11 (gene 1579); in [4]; in assay [5]).

(Values after PubChem BioAssay (EPA / NIEHS).)
